ALDH1A1 inh = blocks purified human ALDH1A1 activity; AID 1030; Potency, µM (top dose mostly 75.3 µM), without a hit: at the highest dose activity, negative = inhibition, most hits filed as inhibitors; 7.3% of 220,000 active; P00352; Purified ALDH1A1, NADH fluorescence, propionaldehyde substrate;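 note: potency is the fitted concentration of half-maximal effect; plate controls were no enzyme wells and a reference inhibitor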
Target sequence (P00352 whole entry, looked up): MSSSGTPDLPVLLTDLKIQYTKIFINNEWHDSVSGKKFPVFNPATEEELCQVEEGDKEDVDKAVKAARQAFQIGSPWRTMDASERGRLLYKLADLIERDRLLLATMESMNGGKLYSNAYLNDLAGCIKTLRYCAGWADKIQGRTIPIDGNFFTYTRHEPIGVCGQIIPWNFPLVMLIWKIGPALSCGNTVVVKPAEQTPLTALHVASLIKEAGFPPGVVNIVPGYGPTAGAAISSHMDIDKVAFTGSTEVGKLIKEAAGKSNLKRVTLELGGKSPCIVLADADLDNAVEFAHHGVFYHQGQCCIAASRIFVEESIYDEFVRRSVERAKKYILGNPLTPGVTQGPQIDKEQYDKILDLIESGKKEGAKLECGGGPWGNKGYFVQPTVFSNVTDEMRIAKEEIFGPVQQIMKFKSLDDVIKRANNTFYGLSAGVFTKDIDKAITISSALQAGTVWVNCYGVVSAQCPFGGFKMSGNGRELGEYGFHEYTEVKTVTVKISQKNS
HPGD inh = inhibitors of human 15-hydroxyprostaglandin dehydrogenase (HPGD); P15428; purified HPGD, NADH fluorescence kinetic, PGE2 substrate; Potency, µM, inactives show at the top dose activity change, negative = inhibition, hits mostly inhibitors; 4.3% of 150,000 active; AID 894; note: potency is the fitted concentration of half-maximal effect
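NADH formation kinetics: reaction with 30 uM PGE2 and 1 mM NAD+ (final), 20 nM enzyme, Tris-HCl pH 8 with Tween 20, after 15 min compound preincubation at room temperature. Fluorescence change, last versus first of five reads.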
IMPase inh = IMPase inhibition in cells. CHO-M1 cells, IP1 accumulation, HTRF TR-FRET ratio. AID 901. inhibition (IP1 accumulation), % at 46.1 µM. 120,000 tested, under 10 active; active = well fitted curve in the direction sought with a large enough effect in the signal ratio, not every such curve was filed as active; inconclusive = small, poorly fitted or top-dose-only effect, or a change in a side signal; inactive = no such curve, though single readings can be large or run the other way; the % refers to the signal ratio;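 note: cells stimulated with carbachol in lithium chloride buffer; plate controls were DMSO basal wells for no effect and reference inhibitor wells for full effect; higher means more IMPase inhibition seen as more IP1 and lower FRET ratio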
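CHO-M1 cells (CHO stably expressing M1 receptor), compound up to 46 uM final, stimulated with carbachol (50 uM as added) in buffer with 50mM LiCl, pH 7.4, 30 min at 37C. Cytosolic IP1 read by TR-FRET; AC50 from Hill fits.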
Starred values were filed as active, the others as inactive; ? = inconclusive; . = not tested or not shown; [ ] = dose if it differs, or a comment. An excerpt weighted towards active compounds, which were near 9% of everything screened. Unless noted, calls come from the whole dose curve; as a rule, active = well fitted inhibition curve with a large enough effect (not every such curve was filed as active); inconclusive = small, poorly fitted or top-dose-only effect, or another doubt; inactive = no such curve, though single readings can be large or run the other way. Unless noted, % is set by controls: 0 for no effect and ±100 for the full control effect.

SMILES	ALDH1A1 inh	HPGD inh	IMPase inh
Cc1cccc(NC(=O)CSc2nnc(-c3cc(C)n(-c4ccccc4)c3C)o2)c1C	?	-18%	9
O=C(CSCc1ccccc1Cl)NN=C1CCCCCC1	22µM*	-17%	1[1.84 µM]
COc1ccc(C2NC(=O)c3sc(=S)n(-c4ccccc4)c3N2)cc1 (centres undefined)	-6%	-19%	3
CCC(C)c1ccc(C2C3=C(Nc4nc(N)[nH]c(=O)c42)c2ccccc2C3=O)cc1 (centres undefined)	9%	.	.
CC(=O)Nc1ccc(C(=O)N/N=C(\C)CC(=O)Nc2ccc(OCc3ccccc3)cc2)cc1	-6%	-12%	.
CCOC(=O)c1c(NC(=O)CCCOc2ccc(Cl)cc2)sc2c1CCC2	.	.	-7
O=C(Cc1ccc(Cl)cc1)Nc1ccccc1Sc1ccccc1	-12%	-15%	.
Cc1ccc(Nc2cc(=O)oc3ccccc23)c(C)c1	7%	-11%	3
O=C(NCC1CCCO1)C1CCN(S(=O)(=O)N2CCCC2)CC1 (centres undefined)	0%	?	10
O=C(NC1CCCCCCC1)C1CCC(CNc2c(N3CCCC3)c(=O)c2=O)CC1 (centres undefined)	?	4µM*	-1
O=C(COc1ccc(Cl)cc1)NC1CCSC1=O (centres undefined)	-1%	-4%	6
CCOC(=O)COc1ccc(S(=O)(=O)N2CCN(c3ccccc3)CC2)cc1	-3%	0%	.
COc1ccc(C2CC(c3ccc(Br)cc3)=NN2C(=S)Nc2ccccc2)cc1 (centres undefined)	11µM*	.	.
CC1CC(C)(C)NC(C)c2ccccc21 (centres undefined)	-7%	.	8
O=C1C=C(NCCc2cc(Br)c(O)c(Br)c2)C(=O)c2ncccc21	1.6µM*	-11%	.
Cc1ccc(-n2cccc2/C=C2\C(=N)N3N=C(C(C)C)SC3=NC2=O)cc1	16µM*	.	.
O=Cc1ccc(C(=O)O)cc1	22µM*	-10%	.
O=C(C(NS(=O)(=O)c1cccs1)c1ccccc1)N1CCN(c2ccccc2)CC1 (centres undefined)	?	-11%	4
C=CCn1sc(N)c(C(=O)OCC)c1=S	5%	-6%	-4
CCOC(=O)c1ccc(N2C(=O)CC(NC3CCN(C(=O)c4cccc(Cl)c4)CC3)C2=O)cc1 (centres undefined)	13µM*	-8%	-2
O=C(O)c1ccccc1CSC1=NCCS1	20µM*	.	.
Cc1c(Cl)cccc1NC(=S)NCCc1ccc(C(F)(F)F)cc1	-1%	.	.
CCOc1ccc(NC(=O)CSc2nnc(Cn3cnc([N+](=O)[O-])n3)n2C)cc1	0%	-5%	-8
Cn1c(C(=O)O)c(CC(=O)N2CCC(Cc3ccccc3)CC2)c2ccccc21	-4%	-21%	.
Cc1cccc(N2CCN(C(c3ccncc3)c3nnnn3C(C)(C)C)CC2)c1C (centres undefined)	-3%	.	.
SMILES	ALDH1A1 inh	HPGD inh	IMPase inh
O=C(CCc1ccccc1)OCC(=O)c1ccc([N+](=O)[O-])cc1	8.9µM*	.	.
COC(=O)c1cc(OC)c(OC)cc1NC(=S)Nc1cc(Cl)ccc1OC	-1%	.	-1
O=C(CSc1nc2c([nH]c3ccccc32)c(=O)n1-c1ccc(F)cc1)NCc1ccco1	?	?	15
CC(C)(C)NS(=O)(=O)c1ccc(/C=C/C(=O)O)cc1	0%	.	.
CCOc1cccc(N2C(=O)CC(N(CCc3ccc(OC)c(OC)c3)C(=O)CC)C2=O)c1 (centres undefined)	0%	-2%	0
O=C(Nc1nnc(SCC(=O)N2CCOCC2)s1)c1ccccc1	-7%	32µM*	.
CN1CCN(CC(=O)Nc2ccc(Oc3ccccc3)cc2)CC1	-8%	-16%	?
COC(=O)[C@@H]1[C@@H](C#N)C2(c3ccccc3-c3ccccc32)N(c2ccc(Cl)cc2)N1C#N	-26%	?	19
O=C(CCC(=O)N(CC(=O)NC1CCCCC1)Cc1ccccc1)Nc1ccccn1	-7%	.	.
Cc1cc(C)nc(Sc2c(C)n[nH]c2C)n1	10%	-6%	-3
CCCNC(=O)C/C(C)=N/NC(=O)COc1ccc(C)cc1Br	2%	?	11
CCN(CC)c1ccc(C(=O)OCC(=O)Nc2cccc(S(=O)(=O)NC3=NCCCCC3)c2)cc1	?	28µM*	.
COc1cccc(-c2nc(S(=O)(=O)c3ccccc3)c(N3CCCCC3)o2)c1	.	.	3
Cc1cccc(C)c1OCCSc1nc2ccccc2n1CC(=O)O	.	.	-7
Cc1ccccc1C(=O)NCC(=O)O	5%	.	.
Cc1cc(C)c(CN2CCN(Cc3ccc(C)o3)C(CCO)C2)c(-n2cccn2)c1 (centres undefined)	11%	.	.
Cc1ccc(S(=O)(=O)Oc2ccc(/C=N/N=C3/NC(=O)C(CC(=O)O)S3)cc2)cc1 (centres undefined)	-13%	.	.
Cc1ccc2oc(=O)c3cnn(CC(=O)N4CCCc5ccccc54)c3c2c1	7%	-21%	?
S=C(Nc1ccc2cn[nH]c2c1)Nc1ccccc1Cl	14µM*	-15%	.
CCOc1cc(CNc2ccc3c(c2)OCCO3)cc(Br)c1OCC	?	-18%	2
Clc1ccccc1-c1nn2c(COc3ccccc3)nnc2s1	20µM*	28µM*	19
COc1c(F)c(F)c(C(=O)Nc2ccc(N3CCN(Cc4ccccc4)CC3)cc2)c(F)c1F	-7%	-10%	12
CCCCSc1nc(C)cc(SCC(=O)N/N=C/c2cccc(OC)c2O)n1	5%	-12%	5
O=C(NN=C1CCCC1)c1[nH]c2ccc(Br)cc2c1-c1ccccc1	18µM*	.	.
COC(=O)C1=C(C(=O)c2ccccc2)C(c2cccs2)n2nnnc2N1 (centres undefined)	22µM*	-7%	-1
SMILES	ALDH1A1 inh	HPGD inh	IMPase inh
C=C(C)CC1(NC(C)c2ccccc2)CCCCC1 (centres undefined)	7%	1%	.
O=C(COC(=O)Cn1cnc2ccccc21)Nc1ccc2c(c1)C(=O)c1ccccc1C2=O	0.63µM*	-26%	.
CCCCCC[C@@H]([C@H](C)O)n1cnc2c(N)ncnc21	.	.	3
Cc1cc(C)c(COCc2cc(/C=N/O)c(C)cc2C)cc1/C=N/O	23%	14µM*	3
O=S(=O)(Nc1ccccc1O)c1cccc2cccnc12	-11%	.	.
CCn1c(=O)c2cc(C(=O)N(C)c3ccccc3F)sc2c2ccccc21	25µM*	.	.
O=C(Nc1ccccc1)N1CCn2c1nc1ccccc12	-1%	-6%	-8
Cc1ccc(S(=O)(=O)/C(C#N)=C/c2ccccc2OCc2ccccc2)cc1	?	?	-7
Cc1ccc(Cn2nnc3c(=O)n(Cc4cccc(C)c4)cnc32)cc1	6%	5µM*	18
N#Cc1cc(C(=O)c2ccccc2O)cn(-c2nccs2)c1=O	?	32µM*	.
O=S(=O)(c1ccccc1)N1CCC2(CC1)CN(c1ccccc1)C2	14µM*	-8%	.
Cc1cccc(CSc2nc3c(c(=O)[nH]2)CCCC3)c1	11%	7.9µM*	.
